# The whole screen tested about 48,000 compounds, of which about 13,000 (27%) showed an effect of 50% or more. Some of the results follow.
# Test system: Wolbachia pipientis
# Experiment: Anti-Wolbachia Cell-Based Screen
# Assay type: functional
# Design: scale not given: in the data most compounds retested in dose-response had high values
# Settings: 5 µM
row,SMILES,Percent Effect
1,O=C1N(CCCc2ccccc2)CCCC1(O)CN1CCC(CO)CC1 (configuration not stated),-7.352%
2,Cc1cccc(CN2CCCC2c2cccc(CCC(=O)O)n2)c1 (configuration not stated),96.42%
3,Cc1ncsc1C(=O)N(C)CCc1ccncc1,-1.181%
4,Cc1nc(C)n(CC2CCCN(c3ncnc4[nH]ccc34)C2)n1 (configuration not stated),6.618%
5,Cc1c(C(=O)NCCC(=O)N2CCCC2)oc2c(F)cccc12,5.296%
6,CN1CCOC(C(=O)N2CCOC3(CCCC3)C2)C1 (configuration not stated),0.3314%
7,CN(Cc1ccc([S+](C)[O-])cc1)c1cncc(Cl)n1 (configuration not stated),-12.95%
8,Cc1nnc(NCc2ccc(N3CCC(CO)CC3)cc2)c(C#N)c1C,12.23%
9,Cc1ccc(F)cc1NC(=O)CNc1cccc2c1CCCC2,-15.05%
10,Cc1cccc(CN2CCC3(CCCN(C(=O)N(C)C)C3)C2=O)n1.O=C(O)C(F)(F)F (configuration not stated),-4.614%
11,Cn1cc(N2C(=O)CC[C@@H]3[C@H]2CCN3CC2CCOCC2)cn1.O=C(O)C(F)(F)F,100.5%
12,CN(CC(=O)NC1CC1)S(=O)(=O)c1ccc(F)cc1Cl,-5.607%
13,CC(C)(C)NC(=O)CNC(=O)c1cccnc1Oc1cccnc1,-29.24%
14,CC(C)(C)c1nnc(CN2CCCC2c2noc(C3CC3)n2)o1 (configuration not stated),9.354%
15,Cc1nnc(C(C)N2CCN(Cc3ccc(C#N)cc3)CC2)o1 (configuration not stated),2.063%
16,Cc1[nH]ccc1C(=O)N[C@H]1CN(S(C)(=O)=O)C[C@@H]1C1CC1,3.151%
17,Cc1ccc(CC(=O)NCC(O)c2cc(Cl)cc(Cl)c2)cn1 (configuration not stated),3.357%
18,O=C(NCC1CCOCC1)c1cc(-c2cccnc2)c2cnccc2n1,94.41%
19,COc1cccc2c1OCC(C(=O)N1Cc3ccccc3C1)C2 (configuration not stated),-46.74%
20,CCn1ccc(-c2cc(NCCCOc3ccccc3C)nc(C)n2)n1,161.9%
21,O=S(=O)(NCC(c1ccsc1)N1CCCCCC1)c1cccs1 (configuration not stated),116.8%
22,Cc1c(C(=O)NS(=O)(=O)c2ccc(F)cc2)cnn1CC(C)C,6.603%

row,SMILES,Percent Effect
1,CN(C)C(=O)N1CCO[C@@H]2CC(COCc3cccnc3)C[C@H]21.O=C(O)C(F)(F)F (some centres not stated),103.1%
2,O=c1[nH]c(C2CCOC2)nc2ccc(Cl)cc12 (configuration not stated),-0.06581%
3,CN1CCN(CCCN(C)S(=O)(=O)C2CCCCC2)CC1,-3.997%
4,CSCc1nc(CNC(=O)C2CCCN(C(=O)N(C)C)C2)cs1 (configuration not stated),1.326%
5,COc1ccc(C)cc1C1(CNc2cn[nH]c(=O)c2Cl)CCOCC1,1.939%
6,CN(C)CCO[C@@H]1CC[C@H]2[C@H]1OCCN2C(=O)CCc1ccccc1.O=C(O)C(F)(F)F,-7.187%
7,CC(C)c1nnc2n1CCN(C(=O)c1ccc(S(C)(=O)=O)cc1)C2,-9.775%
8,COc1ncccc1NC(=O)NC(C)(C)c1ncc(C)s1,4.256%
9,Cn1cc(CN2CCC(CCC(=O)NCc3ccc(F)cc3)CC2)cn1,-6.777%
10,Cc1ccc(NC2CCN(C(=O)COc3cccc(F)c3)CC2)nn1,99.48%
11,O=C(C1CCOCC1)N1C[C@H](OCc2cccnc2)[C@H]2COC[C@H]21,112.8%
12,NC(=O)CN1CCCC(CCCc2ccccn2)(C(N)=O)C1 (configuration not stated),100.4%
13,N#Cc1ccc(C(=O)N2CCC(c3ncc[nH]3)CC2)cn1,118.6%
14,CCCSc1ncccc1C(=O)NCc1ccc(S(N)(=O)=O)cc1,120.7%
15,CNC(=O)c1ccc(OC)c(NCc2noc(-c3ccsc3)n2)c1,-18.11%
16,CC(C(=O)NCc1ccnc(OC2CCCC2)c1)n1cncn1 (configuration not stated),10.69%
17,Cc1nnc([C@@H]2CC[C@@H]3[C@@H](CCN3CC3CCOCC3)O2)o1,8.23%
18,Cc1nc2c(c(NCC(O)C(F)(F)F)n1)CCNCC2 (configuration not stated),-4.402%
19,CC(C)(O)CCc1ccc(C(=O)N2CCN(CCS(C)(=O)=O)CC2)cc1,-13.16%
20,O=S(=O)(c1ccccc1)N1CCCCC1c1cc[nH]n1 (configuration not stated),7.34%
21,OCC1CCCN1c1cc(NCc2ccc(Cl)s2)ncn1 (configuration not stated),16.81%
22,CC(C)n1cnnc1CN1CCC2(CCCN(C3CCCCC3)C2=O)C1 (configuration not stated),113.2%

row,SMILES,Percent Effect
1,CN(c1cccnn1)[C@@H]1CC[C@@H]2CN(Cc3cccc(C(=O)O)c3)C[C@@H]21,111.9%
2,O=C(CN1CCOC(Cn2cccn2)C1)Nc1nncs1 (configuration not stated),-3.509%
3,CC(C)CSCCN1CCN(S(C)(=O)=O)CC1,87.34%
4,CCc1ccc(CN2CCN(C(=O)C(C)C)[C@@H]3CS(=O)(=O)C[C@@H]32)cc1,-2.722%
5,O=C(NCCSC1CCCC1)c1cnccn1,5.351%
6,CNC(=O)NC(=O)CSC(C)c1ccccc1F (configuration not stated),-20.44%
7,COc1ccc2nnc(CCCC(=O)Nc3nc4c(s3)CCC4)n2n1,114%
8,Cc1scc(C(=O)N2CCC3(CC(=O)NC3=O)C2)c1-c1ccccc1 (configuration not stated),-14.34%
9,Cn1cc(NC(=O)c2cccc(C(F)(F)F)c2)c(=O)n(C)c1=O,-3.646%
10,CNc1nc(C(=O)N2CCC3(CCCN(CC4CC4)C3=O)C2)cs1 (configuration not stated),-46.01%
11,N#CCCN1CCN(S(=O)(=O)c2ccc(Cl)s2)CC1,101.8%
12,CC(NC1(CNC(=O)C(C)(C)C#N)CCOCC1)c1ccccc1 (configuration not stated),-5.654%
13,CCCc1cc(CNC2CCN(c3nc4ccccc4s3)CC2)on1,114.2%
14,CCN(C(C)=O)C(c1cccnc1)c1cc(C)cc(C)c1 (configuration not stated),0.6077%
15,Cc1nc(CN2CCCC(NCc3csc(C(C)(C)C)n3)C2)no1 (configuration not stated),82.03%
16,CC(C)N1CCC(NCc2cccnc2N(C)Cc2ccccc2)CC1,-0.8543%
17,CN(Cc1cccnc1)C[C@H]1OC[C@@H]2CCN(C(=O)C3CC3)C[C@@H]21.O=C(O)C(F)(F)F.O=C(O)C(F)(F)F,-29.83%
18,COc1nc2c(cc1C(=O)N(C)Cc1noc3c1CCCC3)CCC2,-4.32%
19,CCC(CC)(CNC(=O)OC(C)(C)C)NC(=O)c1cnccn1,8.305%
20,O=C(NCCn1ccc(-c2ccccn2)n1)c1ccncc1,-7.154%
21,O=C(CCn1nc(C(=O)Nc2ccccc2)ccc1=O)Nc1nccs1,112.6%
22,Cc1cccc(C(=O)NC(CN2CCCC2=O)c2ccccc2)n1 (configuration not stated),-6.295%

row,SMILES,Percent Effect
1,CN(C1CCN(c2ccccn2)CC1)S(=O)(=O)c1ccccc1F,-17.13%
2,Cc1ccc(C(=O)Nc2nnc(C3CC3)s2)c(-n2cnnn2)c1C,95.77%
3,CCOCCC(=O)NC(Cc1ccc(C)cc1)c1ccccn1 (configuration not stated),30.55%
4,CCc1nc(CCNC(=O)NC2CC2)sc1C,2.732%
5,O=C1CCC(C(=O)N2CCOC(Cc3ccc(F)cc3)C2)=NN1 (configuration not stated),-6.141%
6,O=C1NC2(CCN(C(=O)c3ccnnc3)CC2)CC1c1ccccc1 (configuration not stated),95.48%
7,O=S(=O)(c1ccc(Cl)cc1)N1CCOC[C@H](Oc2cnccn2)C1,-1.113%
8,Cc1n[nH]c(C)c1CNCC(O)c1cccc(Cl)c1.Cl (configuration not stated),7.117%
9,O=C(O)C(F)(F)F.c1csc(CN2CCC3(CCCN(c4nncs4)C3)C2)n1 (configuration not stated),-3.653%
10,CCOc1ccc(-c2ccnc(C3CC3)n2)cc1C(=O)O,5.09%
11,O=C(C1CCC1)N1CCCn2nc(CNc3ncccn3)cc2C1,131.9%
12,COc1ccc(S(=O)(=O)NCc2cccnc2N(C)C)cc1F,-8.756%
13,NC(=O)c1nc2c(s1)CCN(Cc1ccccc1)CC2.O=C(O)C(F)(F)F,-10.1%
14,CN(Cc1cc[nH]n1)C(C(=O)O)c1ccc(Cl)cc1 (configuration not stated),-11.22%
15,Cn1c(Cn2ccnc2)nnc1C1CCN(Cc2cccnc2N)CC1,-5.827%
16,CN(C)CC1(O)CCCN(C(=O)Cc2ccc(Cl)c(Cl)c2)C1 (configuration not stated),6.381%
17,Cc1cc(NS(=O)(=O)CC2CCCCO2)ccc1F (configuration not stated),4.819%
18,N#Cc1c(SCCN2CCOCC2)sc2c(O)cc(O)nc12,143.1%
19,COc1ccc(COCC(O)CNC(=O)c2cnc(C)cn2)cc1 (configuration not stated),4.456%
20,CC(C)NC(=O)c1ccc2c(c1)nc1n2CCN(C(C)C)C1,-1.576%
21,O=C(O)C(F)(F)F.O=C(O)C(F)(F)F.c1csc(CN2C[C@@H]3OCCN(CC4CCCO4)[C@@H]3C2)c1 (some centres not stated),-7.067%
22,Cc1nc(C)n(CC2CN(Cc3cccc(C#N)c3)CCO2)n1 (configuration not stated),2.978%

row,SMILES,Percent Effect
1,CN(C)C1(CNC(=O)Cc2ccc(F)cc2)CCOCC1,-8.041%
2,Cc1cnccc1-c1cnn(CCNC(=O)c2ccncc2)c1C1CC1.Cl,189.5%
3,Cc1cnn(CCNCc2ccccc2Oc2cccnc2)c1,8.919%
4,COCC(=O)N1Cc2nccn2CC(Cn2ncccc2=O)C1 (configuration not stated),110.2%
5,CC(C)NC1CCc2[nH]c(=O)ccc2C1.O=C(O)C(F)(F)F (configuration not stated),105.5%
6,O=C(O)CC[C@@H]1CN(c2ccncc2)CC[C@@H]1N1CCOCC1,-3.387%
7,Cc1ccc(N2CCCC(N(C)Cc3nc(C)c(C)o3)C2)nn1 (configuration not stated),-10.05%
8,Cl.NCc1cc(-c2ccccc2)n2nccc2n1,106.1%
9,O=C(NCc1cc[nH]n1)N1CCN(c2ncccn2)CC1,105.7%
10,COCc1ccc(CNc2cnn(C(C)(C)C)c(=O)c2Cl)cc1,2.959%
11,CCC1CCCCN1S(=O)(=O)c1c(C)noc1C (configuration not stated),-6.559%
12,CSCCCNC(=O)C1CCC(=O)N(C2CCCC2)C1 (configuration not stated),-0.8236%
13,CCCn1ncnc1C(C)NC(=O)C1CCN(C(C)C)CC1 (configuration not stated),-2.448%
14,CCNc1nc(C)c(C(=O)N(C)Cc2noc(C)n2)s1,-18.27%
15,CC(NCCc1nccn1Cc1ccccc1)c1ccsc1 (configuration not stated),1.494%
16,CC(C)CCC(=O)NCCc1ccn(-c2ccccc2)n1,127.8%
17,CCOc1ccc(S(=O)(=O)NCCCc2ccc(N(C)C)cc2)cc1F,11.9%
18,CC(C)c1noc(CS(=O)(=O)CC(=O)NCc2cccs2)n1,-1.009%
19,CN1CCN([C@@H]2CCN(CC3=Cc4cc(Cl)ccc4OC3)C[C@H]2O)CC1,-16.81%
